Measurements reported in ChEMBL document CHEMBL3988442, “University of Dundee, Small-Polar-MMV Screening Library” (2021).
The whole screen tested about 48,000 compounds, of which about 13,000 (27%) showed an effect of 50% or more. The list shows a part of the results.

tested on: Wolbachia pipientis; assay: Anti-Wolbachia Cell-Based Screen; format: functional; set-up: scale not given: in the data most compounds retested in dose-response had high values; conditions: 5 µM

In order of falling “Percent Effect” value:
1. Cc1cc(C(=O)N2CCCC(n3ccnc3)C2)c(C)n1C1CC1 (stereo not drawn)  137.5%
2. Cc1cc(C(=O)N2CCCC(n3cccn3)C2)c(C)n1C1CC1 (stereo not drawn)  121.6%
3. CNc1ncccc1CN1CCCCC1c1ccnc(N)n1 (stereo not drawn)  116.5%
4. COCCn1c(=O)n(C)c(=O)c2ccc(C3CCC(CN)CC3)nc21.Cl (stereo not drawn)  114.4%
5. COc1cc2c(c(OC)c1OC)CCN(CCN1CCCCC1)CC2  112.9%
6. CN(C)C(=O)CN1CCC2(COCc3cnc(-c4cccnc4)nc32)C1.O=C(O)C(F)(F)F.O=C(O)C(F)(F)F (stereo not drawn)  108.5%
7. Cc1oncc1C(=O)N[C@@H]1CN(Cc2ccco2)C[C@@H]2CCCO[C@@H]21.O=C(O)C(F)(F)F  107.8%
8. Cc1cccnc1CN1CCCCC1c1ccn2ccnc2n1 (stereo not drawn)  107.3%
9. CCCc1nnc(NC(=O)NC(C)Cn2cccn2)s1 (stereo not drawn)  106.7%
10. Cc1oncc1C(=O)N[C@@H]1CN(Cc2ccoc2)C[C@@H]2CCCO[C@@H]21.O=C(O)C(F)(F)F  105.5%
11. CC1CCN(C(=O)NCC(=O)N(C)CC(F)(F)F)C1 (stereo not drawn)  103.3%
12. CC(Cn1cccn1)NC(=O)Nc1ccccn1 (stereo not drawn)  102.9%
13. CCC(CC)c1nnc(NC(=O)NC(C)Cn2cccn2)s1 (stereo not drawn)  102.8%
14. CC(C)C1CCN(C(=O)NCC(=O)N(C)CC(F)(F)F)CC1  101.1%
15. CN(C)C(=O)CN1CCC2(COCc3cnc(-c4ccccc4)nc32)C1 (stereo not drawn)  100.5%
16. Cc1nnc(NC(=O)NC(C)Cn2cccn2)s1 (stereo not drawn)  98.41%
17. CNc1cc(C2CN(Cc3cccnc3NC)CCO2)nc(C)n1 (stereo not drawn)  96.43%
18. CN(CC(F)(F)F)C(=O)CNC(=O)N1CCC(N2CCCC2)C1 (stereo not drawn)  94.48%
19. CC(Cn1cccn1)NC(=O)Nc1nncs1 (stereo not drawn)  94.45%
20. CNc1ncccc1CN1CCCCC1c1cc(C)n2ccnc2n1 (stereo not drawn)  94%
21. CNc1ncccc1CN1CCC1c1cc(N)nc(C)n1 (stereo not drawn)  93.93%
22. O=C(N[C@@H]1CN(Cc2ccoc2)C[C@@H]2CCCO[C@@H]21)C1CCC1  85.36%
23. COc1cc2c(c(OC)c1OC)CCN(CCn1nc(C)cc1C)CC2  72.3%
24. COc1cc2c(c(OC)c1OC)CCN(CCn1cncn1)CC2  66.41%
25. COCCn1c(=O)n(C)c(=O)c2ccc(C3CCN(C(C)=O)CC3)nc21  55.11%
26. COc1ccc(CN2CCn3cncc3C2)cc1Cn1cncn1  18.87%
27. COC(C)(C)CC(C)NC(=O)Nc1ccccn1 (stereo not drawn)  11.35%
28. CCOC(=O)C1CCN(Cc2c(O)ccc3oc4c(c23)CCCC4)CC1  10.57%
29. COc1cccc(CN2CCc3nc(C(N)=O)sc3CC2)c1.O=C(O)C(F)(F)F  8.884%
30. CCC(=O)N1CCc2[nH]cnc2C12CCN(C(=O)c1snnc1C)CC2  7.824%
31. CCOC1CCN(C(=O)NCCN(C)C(=O)OC(C)(C)C)CC1  7.411%
32. Fc1cccnc1CN1CCCCC1c1ccn2ccnc2n1 (stereo not drawn)  6.686%
33. Cc1ccn(CCNc2ncnc3c2CCN(S(C)(=O)=O)CC3)n1  5.573%
34. Cc1nn2cccnc2c1C(=O)N1CCCC(n2ccnc2)C1 (stereo not drawn)  4.541%
35. c1ccc(CCCN2CCN(CCn3cncn3)CC2)cc1  3.655%
36. CC(C)CCC(C)NC(=O)Nc1ccccn1 (stereo not drawn)  3.296%
37. COc1ccc(Cc2nnc3n2N=C(C(C)(C)C)CS3)cc1  3.244%
38. Cn1ncc(C(=O)N2CCCC(n3cccn3)C2)c1C1CC1 (stereo not drawn)  3.227%
39. Cc1ccccc1CSc1nc(N)cc(N2CC[C@@H](O)C2)n1  2.755%
40. Cc1cccnc1NC(=O)NC(C)Cn1cccn1 (stereo not drawn)  2.456%
41. O=S(=O)(CCCn1cncn1)Cc1cccc(F)c1  2.155%
42. Cc1cccnc1CN1CCN(CC(=O)N(C)C)[C@@H]2CS(=O)(=O)C[C@@H]21  1.676%
43. CC(Cn1cccn1)NC(=O)Nc1ccc(N(C)C)nc1 (stereo not drawn)  1.644%
44. O=C(C1CC=CC1)N1C[C@@H]2CN(Cc3ccsc3)CCO[C@@H]2C1.O=C(O)C(F)(F)F  1.635%
45. Cc1ccc(C2CN(Cc3cnc(-c4ccccn4)s3)CCO2)o1 (stereo not drawn)  1.384%
46. CS(=O)(=O)N[C@@H]1CN(Cc2ccco2)C[C@@H]2CCCO[C@@H]21.O=C(O)C(F)(F)F  1.285%
47. COc1cc2c(cc1OC)CN(C(=O)Cn1nc(C)cc1C)CC2  1.135%
48. O=C(Nc1ccc(-c2csnn2)cc1)N1CCC(N2CCCC2)C1 (stereo not drawn)  0.9%
49. Cc1nnc2n1CC(CNc1cnc3ccccc3n1)CC2 (stereo not drawn)  0.6716%
50. COc1cc2c(cc1OC)CCN(C(=O)Cn1nc(C)cc1C)CC2  0.6612%
51. COCCS(=O)(=O)Nc1ccc(-n2nccc2C(F)(F)F)cc1  0.6513%
52. CNC(=O)[C@@H]1C[C@@H](NC(=O)Cc2cccs2)CN1C1CCOCC1  0.5082%
53. O=C(c1ccc(-c2cc[nH]n2)cc1)N1CC[C@H](CO)[C@H](O)C1  0.4%
54. Cc1cc(C(=O)N2CCCC(n3cncn3)C2)c(C)n1C1CC1 (stereo not drawn)  0.2394%
55. Cc1cc(C)c2c(c1)C(NC(=O)CSCc1ccncc1)CCO2 (stereo not drawn)  0.01106%
56. CN(CC(F)(F)F)C(=O)CNC(=O)Cc1ccccc1O  -0.134%
57. O=C1OCCN1c1cccc(CNS(=O)(=O)Cc2ccc(F)cc2)c1  -0.8668%
58. CC(=O)N1CCC(c2nn(C)c(=O)n2-c2ccccc2)CC1  -1.019%
59. O=C(CC1CCc2ccccc21)NC1(C(=O)O)CCOCC1 (stereo not drawn)  -1.321%
60. COc1ccc(-c2nccn2CCN2CCCCC2)c(OC)c1OC  -1.363%
61. O=C(NCc1ccoc1)Nc1ccc(CN2CCOC2=O)cc1  -1.544%
62. COc1cc(C)cc(C(C(=O)O)N(C)CCN2CCCC2)c1OC (stereo not drawn)  -1.945%
63. CCOc1ccc(NC(=O)Cc2cc(C)[nH]n2)cc1CO  -2.214%
64. CCN1C(=O)CC(N(C)Cc2nc3ccccc3c(=O)[nH]2)C1=O (stereo not drawn)  -2.279%
65. CC(Cn1cccn1)NC(=O)NCc1ccccn1 (stereo not drawn)  -2.779%
66. Cc1ccccc1CN1CCC2(COCc3cnc(N(C)C)nc32)C1.O=C(O)C(F)(F)F (stereo not drawn)  -3.264%
67. CNc1cc(C)nc(C2CN(Cc3ccc(C)nc3)CCO2)c1 (stereo not drawn)  -3.28%
68. CC(Cn1cccn1)NC(=O)Nc1nnc(C2CC2)s1 (stereo not drawn)  -3.463%
69. Cc1oncc1C(=O)N[C@@H]1CN(c2ncccn2)C[C@@H]2CCCO[C@@H]21.O=C(O)C(F)(F)F  -3.566%
70. CN(C)c1ncc2c(n1)C1(CCN(Cc3ccccc3F)C1)COC2.O=C(O)C(F)(F)F (stereo not drawn)  -3.722%
71. CC(Cn1cccn1)NC(=O)Nc1nccs1 (stereo not drawn)  -3.735%
72. Cc1nc2ccccn2c1CN1C[C@@H](CN2CCOCC2)[C@@H](CO)C1  -3.894%
73. CN(CC(F)(F)F)C(=O)CNC(=O)Cc1cccc(O)c1  -3.923%
74. COc1ccc(NC(=O)NC(C)Cn2cccn2)cn1 (stereo not drawn)  -4.158%
75. CC(C)CCN(C)C(=O)c1cc(CN2CCC(O)CC2)on1  -4.489%
76. COc1cccc(CN2CCC3(COCc4cnc(N(C)C)nc43)C2)c1.O=C(O)C(F)(F)F (stereo not drawn)  -4.622%
77. CN(C)[C@@H]1CN(Cc2ccoc2)C[C@@H]2CCCO[C@@H]21.O=C(O)C(F)(F)F.O=C(O)C(F)(F)F  -4.757%
78. CNc1cc(C2CCCN2Cc2ccccc2OCC(=O)O)ccn1 (stereo not drawn)  -5.445%
79. Cc1ccc(NC(=O)NC(C)Cn2cccn2)cc1 (stereo not drawn)  -6.589%
80. Cc1cnn(CCCNC(=O)N2CCCCC(N3CCCC3)C2)c1 (stereo not drawn)  -6.749%
81. O=C(CC1CC1)N[C@@H]1CN(Cc2ccoc2)C[C@@H]2CCCO[C@@H]21  -6.81%
82. CC(C)=CCN1CCN(CCCc2ccccc2)[C@H]2CS(=O)(=O)C[C@H]21  -6.821%
83. COCCN1C(=O)[C@H]2CC[C@@H]1CN(c1nccc(C3CCCC3)n1)C2  -7.608%
84. O=C(CC1CC1)N[C@@H]1CN(Cc2ccco2)C[C@@H]2CCCO[C@@H]21.O=C(O)C(F)(F)F  -7.613%
85. CC(C)=CCN1C[C@H]2CC[C@@H]1CN(CCC(=O)NCc1ccco1)C2  -7.993%
86. Cn1cc(N2CCC(Nc3ccc4nccnc4n3)C2=O)cn1 (stereo not drawn)  -8.237%
87. CCN(Cc1cc(Cl)c(O)c(OC)c1)Cc1nc(COC)no1  -9.296%
88. CN(CC(F)(F)F)C(=O)CNC(=O)Cc1ccc(O)cc1Cl  -9.929%
89. COCCN1CCC(c2nc3c([nH]2)CC(C)(C)CNC3=O)C1 (stereo not drawn)  -9.937%
90. CC(C)CS(=O)(=O)CC(=O)N(C)Cc1ccc(OC(F)F)cc1  -10.21%
91. CS(=O)(=O)CCNC(=O)N(Cc1ccoc1)C1CCCCC1  -12.04%
92. Cc1cc(N2CCC(n3cc(CN4CCSCC4)nn3)CC2)ccn1  -12.68%
93. O=C(O)[C@@]12CN(c3cnccn3)C[C@@H]1CN(C1CCOCC1)C2  -13.72%
94. O=C1CCc2cc(S(=O)(=O)NC(=O)c3ccc4c(c3)CCO4)ccc2N1  -17.2%
95. CSCC(C)(O)CNC(=O)c1cccc(Cl)c1Cl (stereo not drawn)  -18.01%
96. COCCn1ccnc1C1CCN(C(=O)C(O)c2ccc(F)cc2)CC1 (stereo not drawn)  -18.13%
97. CN(Cc1nc2ccccc2c(=O)[nH]1)C[C@@H]1CCCN2CCCC[C@H]12  -19.12%
98. CCOc1cccc(CCNC(=O)Cc2ccn[nH]2)n1  -27.67%
